Reference: the supplement of paper PMC11732987, “Enantioselective OTUD7B fragment discovery through chemoproteomics screening and high-throughput optimisation” (Communications Chemistry, 2025)
Values without a mark were called inactive.

These targets were tested with ClCC(=O)NC1(CCCC1)C#N (assay: log2 ratio of Biotin-Ahx-Ub-VS probe labelling (compound/DMSO); higher = less target engagement, active = hit call of the paper (q ≤ 0.05, log2 ratio ≤ -1)). Settings: compound concentration: 50uM; treatment time: 3 h.
Protocol: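 Round 2 competitive ABPP in HEK293T lysate. Compounds were tested at 50 and 200 µM for 3 h, followed by Biotin-Ahx-Ub-VS enrichment and diaPASEF LC-MS/MS. Values are the average log2 ratio (compound/DMSO) from an unpaired t-test (n=3 treated, n=26 DMSO).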

Chain of UniProt Q9UGI0 (Q9UGI0 whole entry): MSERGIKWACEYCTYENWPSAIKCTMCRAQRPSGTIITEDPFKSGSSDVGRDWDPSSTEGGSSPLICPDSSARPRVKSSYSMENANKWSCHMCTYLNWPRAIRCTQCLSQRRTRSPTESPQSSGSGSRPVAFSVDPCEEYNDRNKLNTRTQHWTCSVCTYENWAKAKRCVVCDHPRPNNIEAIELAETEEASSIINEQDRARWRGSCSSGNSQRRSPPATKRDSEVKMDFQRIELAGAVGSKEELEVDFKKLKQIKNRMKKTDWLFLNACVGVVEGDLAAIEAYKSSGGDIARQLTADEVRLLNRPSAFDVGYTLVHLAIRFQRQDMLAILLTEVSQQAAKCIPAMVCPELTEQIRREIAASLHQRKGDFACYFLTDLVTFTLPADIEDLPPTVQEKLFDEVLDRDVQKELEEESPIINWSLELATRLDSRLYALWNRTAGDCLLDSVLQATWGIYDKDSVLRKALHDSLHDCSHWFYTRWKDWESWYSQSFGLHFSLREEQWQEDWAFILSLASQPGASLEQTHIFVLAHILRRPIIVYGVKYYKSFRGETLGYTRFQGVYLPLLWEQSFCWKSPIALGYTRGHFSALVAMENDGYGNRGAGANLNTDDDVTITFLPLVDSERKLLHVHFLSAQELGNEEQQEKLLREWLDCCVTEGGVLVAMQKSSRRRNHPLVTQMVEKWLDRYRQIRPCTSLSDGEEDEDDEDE
Chain of UniProt Q8TE49 (Q8TE49 whole entry): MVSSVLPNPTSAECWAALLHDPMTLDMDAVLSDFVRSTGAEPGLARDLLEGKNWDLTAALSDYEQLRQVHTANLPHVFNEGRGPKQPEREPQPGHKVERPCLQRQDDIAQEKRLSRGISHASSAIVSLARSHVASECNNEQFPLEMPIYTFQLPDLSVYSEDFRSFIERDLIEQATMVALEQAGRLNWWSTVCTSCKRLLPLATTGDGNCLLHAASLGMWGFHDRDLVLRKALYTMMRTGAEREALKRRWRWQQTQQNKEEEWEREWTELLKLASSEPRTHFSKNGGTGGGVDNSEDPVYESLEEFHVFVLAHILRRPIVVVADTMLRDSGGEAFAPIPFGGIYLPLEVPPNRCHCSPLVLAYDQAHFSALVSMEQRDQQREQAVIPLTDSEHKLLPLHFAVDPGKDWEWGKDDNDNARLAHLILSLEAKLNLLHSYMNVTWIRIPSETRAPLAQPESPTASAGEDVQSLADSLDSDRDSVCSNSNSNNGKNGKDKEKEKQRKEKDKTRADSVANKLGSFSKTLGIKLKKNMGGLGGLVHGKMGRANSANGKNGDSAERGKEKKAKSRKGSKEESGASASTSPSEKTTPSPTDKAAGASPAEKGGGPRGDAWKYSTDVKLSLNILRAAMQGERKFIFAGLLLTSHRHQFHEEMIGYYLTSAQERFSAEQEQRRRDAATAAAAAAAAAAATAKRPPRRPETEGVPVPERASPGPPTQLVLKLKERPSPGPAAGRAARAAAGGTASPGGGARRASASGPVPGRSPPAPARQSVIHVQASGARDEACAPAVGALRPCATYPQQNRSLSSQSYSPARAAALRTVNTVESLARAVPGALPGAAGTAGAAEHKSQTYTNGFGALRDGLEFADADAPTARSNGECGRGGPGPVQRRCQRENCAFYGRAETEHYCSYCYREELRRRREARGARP
Chain of UniProt Q9Y5T5 (Q9Y5T5 whole entry, looked up): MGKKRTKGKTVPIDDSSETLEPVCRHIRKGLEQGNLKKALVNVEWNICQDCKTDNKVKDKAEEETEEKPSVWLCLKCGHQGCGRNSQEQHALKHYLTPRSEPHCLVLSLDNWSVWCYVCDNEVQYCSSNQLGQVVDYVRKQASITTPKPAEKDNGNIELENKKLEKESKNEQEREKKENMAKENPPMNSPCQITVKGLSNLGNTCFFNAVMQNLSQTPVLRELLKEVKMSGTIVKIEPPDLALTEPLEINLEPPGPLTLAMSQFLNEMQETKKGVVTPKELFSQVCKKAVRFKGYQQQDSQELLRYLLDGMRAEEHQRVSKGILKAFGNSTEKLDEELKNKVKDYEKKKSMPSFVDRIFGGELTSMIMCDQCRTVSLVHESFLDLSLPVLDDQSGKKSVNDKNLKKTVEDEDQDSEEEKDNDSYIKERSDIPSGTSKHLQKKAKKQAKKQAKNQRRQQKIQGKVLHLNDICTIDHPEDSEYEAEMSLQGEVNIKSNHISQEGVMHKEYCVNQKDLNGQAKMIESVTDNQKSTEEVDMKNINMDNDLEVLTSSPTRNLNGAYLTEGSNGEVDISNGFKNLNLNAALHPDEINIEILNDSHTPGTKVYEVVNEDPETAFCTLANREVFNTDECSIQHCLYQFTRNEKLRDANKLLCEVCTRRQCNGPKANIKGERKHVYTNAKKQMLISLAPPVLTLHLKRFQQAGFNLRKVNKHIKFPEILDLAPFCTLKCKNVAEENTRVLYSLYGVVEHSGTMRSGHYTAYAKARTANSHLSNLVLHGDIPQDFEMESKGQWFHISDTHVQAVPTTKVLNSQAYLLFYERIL
Chain of UniProt Q9H9J4 (Q9H9J4 whole entry): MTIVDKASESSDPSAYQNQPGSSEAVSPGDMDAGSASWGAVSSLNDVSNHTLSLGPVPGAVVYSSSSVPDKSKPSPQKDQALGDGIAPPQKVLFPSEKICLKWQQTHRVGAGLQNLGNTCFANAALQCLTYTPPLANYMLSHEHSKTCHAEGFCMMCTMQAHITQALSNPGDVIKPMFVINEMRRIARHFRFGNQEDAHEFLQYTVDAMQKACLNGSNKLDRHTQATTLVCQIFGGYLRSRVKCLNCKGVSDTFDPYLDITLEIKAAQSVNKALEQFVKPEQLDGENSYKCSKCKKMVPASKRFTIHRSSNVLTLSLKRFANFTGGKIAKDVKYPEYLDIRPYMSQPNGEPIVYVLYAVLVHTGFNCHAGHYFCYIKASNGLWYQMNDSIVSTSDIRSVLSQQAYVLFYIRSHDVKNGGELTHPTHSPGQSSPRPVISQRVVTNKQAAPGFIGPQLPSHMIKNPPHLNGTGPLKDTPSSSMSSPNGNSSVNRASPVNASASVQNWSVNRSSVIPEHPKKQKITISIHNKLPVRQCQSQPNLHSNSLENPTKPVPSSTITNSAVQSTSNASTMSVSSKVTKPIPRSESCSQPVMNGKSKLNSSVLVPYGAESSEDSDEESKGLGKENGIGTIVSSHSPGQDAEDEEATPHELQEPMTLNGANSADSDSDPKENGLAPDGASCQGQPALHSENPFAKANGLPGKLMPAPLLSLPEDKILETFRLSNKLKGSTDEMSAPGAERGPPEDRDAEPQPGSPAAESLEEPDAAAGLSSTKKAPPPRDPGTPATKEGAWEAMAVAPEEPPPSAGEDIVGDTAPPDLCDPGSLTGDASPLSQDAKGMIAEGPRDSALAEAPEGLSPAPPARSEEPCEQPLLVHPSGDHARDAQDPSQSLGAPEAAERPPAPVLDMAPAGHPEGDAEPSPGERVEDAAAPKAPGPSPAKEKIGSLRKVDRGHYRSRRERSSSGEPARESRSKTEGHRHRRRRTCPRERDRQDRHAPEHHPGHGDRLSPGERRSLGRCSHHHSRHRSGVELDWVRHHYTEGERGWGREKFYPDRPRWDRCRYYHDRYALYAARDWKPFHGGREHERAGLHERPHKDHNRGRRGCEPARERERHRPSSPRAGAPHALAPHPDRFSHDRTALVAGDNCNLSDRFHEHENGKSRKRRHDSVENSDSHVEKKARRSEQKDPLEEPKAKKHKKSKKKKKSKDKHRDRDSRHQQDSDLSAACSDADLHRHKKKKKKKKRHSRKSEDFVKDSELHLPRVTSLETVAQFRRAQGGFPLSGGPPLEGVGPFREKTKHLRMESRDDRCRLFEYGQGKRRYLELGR
Chain of UniProt Q6GQQ9 (Q6GQQ9 whole entry): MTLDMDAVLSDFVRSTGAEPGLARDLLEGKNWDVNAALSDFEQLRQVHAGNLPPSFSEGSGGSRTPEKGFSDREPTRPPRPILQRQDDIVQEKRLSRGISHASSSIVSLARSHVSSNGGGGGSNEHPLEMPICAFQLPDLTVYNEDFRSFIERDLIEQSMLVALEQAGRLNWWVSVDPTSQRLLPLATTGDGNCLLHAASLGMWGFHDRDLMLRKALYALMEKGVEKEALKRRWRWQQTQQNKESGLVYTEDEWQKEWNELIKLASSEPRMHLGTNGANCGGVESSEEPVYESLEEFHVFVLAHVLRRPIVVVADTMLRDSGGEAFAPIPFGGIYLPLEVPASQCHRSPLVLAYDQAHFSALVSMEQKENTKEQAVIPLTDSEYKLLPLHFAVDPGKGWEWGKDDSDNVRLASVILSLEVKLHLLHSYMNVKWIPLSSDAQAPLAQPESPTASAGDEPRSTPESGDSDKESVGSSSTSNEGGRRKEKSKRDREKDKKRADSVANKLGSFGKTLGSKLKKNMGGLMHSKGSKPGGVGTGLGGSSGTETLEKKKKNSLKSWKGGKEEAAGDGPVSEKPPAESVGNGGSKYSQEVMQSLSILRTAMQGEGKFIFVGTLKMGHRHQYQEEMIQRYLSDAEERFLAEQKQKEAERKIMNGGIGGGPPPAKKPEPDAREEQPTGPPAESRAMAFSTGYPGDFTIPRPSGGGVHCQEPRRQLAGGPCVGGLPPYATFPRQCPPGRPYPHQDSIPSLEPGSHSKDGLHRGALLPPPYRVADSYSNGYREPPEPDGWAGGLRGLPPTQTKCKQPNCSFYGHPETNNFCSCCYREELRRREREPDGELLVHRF
Chain of UniProt P15374 (P15374 whole entry): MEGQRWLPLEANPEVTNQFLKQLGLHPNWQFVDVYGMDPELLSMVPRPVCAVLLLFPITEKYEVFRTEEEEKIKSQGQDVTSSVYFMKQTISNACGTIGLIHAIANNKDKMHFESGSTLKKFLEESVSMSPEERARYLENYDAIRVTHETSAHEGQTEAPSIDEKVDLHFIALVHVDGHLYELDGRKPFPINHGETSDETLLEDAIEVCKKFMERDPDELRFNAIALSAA
Chain of UniProt P09936 (P09936 whole entry, looked up): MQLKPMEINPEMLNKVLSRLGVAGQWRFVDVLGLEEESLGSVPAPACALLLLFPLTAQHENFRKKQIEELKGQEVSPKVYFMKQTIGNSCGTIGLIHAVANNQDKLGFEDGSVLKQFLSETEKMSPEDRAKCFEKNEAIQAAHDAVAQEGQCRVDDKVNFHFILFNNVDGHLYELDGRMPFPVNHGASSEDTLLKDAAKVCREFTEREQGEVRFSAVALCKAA

| Target | log2 ratio of Biotin-Ahx-Ub-VS probe labelling |
| --- | --- |
| USP5 (UniProt P45974) | -0.165 |
| USP16 (UniProt Q9Y5T5) | -0.176 |
| PRPF8 (UniProt Q6P2Q9) | -0.0469 |
| UniProt Q70EL2 | -0.267 |
| USP42 (UniProt Q9H9J4) | -0.155 |
| USP39 (UniProt Q53GS9) | 0.213 |
| USP36 (UniProt Q9P275) | -0.292 |
| BAP1 (UniProt Q92560) | -1.04 (active) |
| USP28 (UniProt Q96RU2) | 0.02 |
| USP48 (UniProt Q86UV5) | -0.156 |
| UCHL1 (UniProt P09936) | -0.205 |
| UniProt Q8TE49 | -0.765 |
| UCHL5 (UniProt Q9Y5K5) | -0.245 |
| USP9X (UniProt Q93008) | -0.227 |
| UniProt Q9UGI0 | -0.46 |
| UniProt P51784 | 0.0618 |
| USP8 (UniProt P40818) | -0.191 |
| UCHL3 (UniProt P15374) | -0.252 |
| OTUD7B (UniProt Q6GQQ9) | -1.16 (active) |
| USP4 (UniProt Q13107) | -0.0435 |

Same assay, conditions: compound concentration: 200uM; treatment time: 3 h

| Target | log2 ratio of Biotin-Ahx-Ub-VS probe labelling |
| --- | --- |
| USP5 (UniProt P45974) | -0.145 |
| USP16 (UniProt Q9Y5T5) | -0.253 |
| PRPF8 (UniProt Q6P2Q9) | -0.0301 |
| UniProt Q70EL2 | 0.248 |
| USP42 (UniProt Q9H9J4) | -0.0948 |
| USP39 (UniProt Q53GS9) | -0.0479 |
| USP36 (UniProt Q9P275) | -0.22 |
| BAP1 (UniProt Q92560) | -2.81 (active) |
| USP28 (UniProt Q96RU2) | -0.257 |
| USP48 (UniProt Q86UV5) | -0.0443 |
| UCHL1 (UniProt P09936) | -0.155 |
| UniProt Q8TE49 | -1.08 (active) |
| UCHL5 (UniProt Q9Y5K5) | -0.19 |
| USP9X (UniProt Q93008) | -0.123 |
| UniProt Q9UGI0 | 0.243 |
| UniProt P51784 | 0.0228 |
| USP8 (UniProt P40818) | -0.0614 |
| UCHL3 (UniProt P15374) | -0.294 |
| OTUD7B (UniProt Q6GQQ9) | -3.09 (active) |
| USP4 (UniProt Q13107) | -0.588 |
